Data from the supplement of paper PMC9262897, “Low-cost anti-mycobacterial drug discovery using engineered E. coli” (Nature Communications, 2022).
Structures can show the parent of a compound that is named as a salt. ± gives the standard deviation of the averaged measurements.

Each compound was assayed on E. coli TESEC Alr+ wild-type control (assay: growth (OD600 after 10 h); higher = more growth (less inhibition)). Details: compound 0.1 mM; raw OD600 reference: median of DMSO wells 0.49, cell-free background 0.052.
Method: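 TESEC Mtb Alr E. coli (ΔaraC ΔtolC ΔentC Δalr ΔdadX, arabinose-inducible Mtb Alr) or the Alr+ wild-type control strain, grown in defined M9-fructose medium without D-alanine in 96-well plates with Prestwick library compounds at 0.1 mM and 1% DMSO. Low Alr induction is 0.1 µM arabinose and high induction is 10 mM arabinose.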

| SMILES | growth |
| --- | --- |
| Cc1cc(=O)oc2cc(O)ccc12 [Hymecromone] | 0.631 ± 0.01 |
| CC(C)(Oc1ccc(CCNC(=O)c2ccc(Cl)cc2)cc1)C(=O)O [Bezafibrate] | 0.483 ± 0.015 |
| Nc1ccc(S(=O)(=O)NC(=O)c2ccccc2)cc1 [Sulfabenzamide] | 0.43 ± 0.0081 |
| Cc1ccc(Cl)c(Nc2ccccc2C(=O)O)c1Cl [Meclofenamic acid sodium salt monohydrate] | 0.139 ± 0.011 |
| CC1(C)O[C@@H]2C[C@H]3[C@@H]4C[C@H](F)C5=CC(=O)C=C[C@]5(C)[C@H]4[C@@H](O)C[C@]3(C)[C@]2(C(=O)CO)O1 [Flunisolide] | 0.418 ± 0.031 |
| C/C(=C(\CCOP(=O)(O)O)SC(=O)c1ccccc1)N(C=O)Cc1cnc(C)nc1N [Benfotiamine] | 0.502 ± 0.11 |
| CN(C)[C@@H]1C(=O)C(C(N)=O)=C(O)[C@@]2(O)C(=O)C3=C(O)c4c(O)ccc(Cl)c4[C@@H](O)[C@H]3C[C@@H]12 [Demeclocycline hydrochloride] | 0.05087 ± 0.00038 |
| CCN1CCN(C(=O)N[C@@H](C(=O)N[C@@H]2C(=O)N3C(C(=O)O)=C(CSc4nnnn4C)CS[C@H]23)c2ccc(O)cc2)C(=O)C1=O [Cefoperazone dihydrate] | 0.512 ± 0.039 |
| CC(Oc1c(Cl)cccc1Cl)C1=NCCN1 (stereo not given) [Lofexidine] | 0.555 ± 0.044 |
| OC(CCN1CCCCC1)(c1ccccc1)C1CC2C=CC1C2 (stereo not given) [Biperiden hydrochloride] | 0.509 ± 0.062 |
| CC(C)(Oc1ccc(Cl)cc1)C(=O)O [Clofibric acid] | 0.547 ± 0.1 |
| CO[C@H]1/C=C/O[C@@]2(C)Oc3c(C)c(O)c4c(O)c(c(/C=N/N5CCN(C6CCCC6)CC5)c(O)c4c3C2=O)NC(=O)/C(C)=C\C=C\[C@H](C)[C@H](O)[C@@H](C)[C@@H](O)[C@@H](C)[C@H](OC(C)=O)[C@@H]1C [Rifapentine] | 0.05153 ± 0.00031 |
| CO[C@H]1/C=C/O[C@@]2(C)Oc3c(C)c(O)c4c(O)c(c(/C=N/N5CCN(C)CC5)c(O)c4c3C2=O)NC(=O)/C(C)=C\C=C\[C@H](C)[C@H](O)[C@@H](C)[C@@H](O)[C@@H](C)[C@H](OC(C)=O)[C@@H]1C [Rifampicin] | 0.05337 ± 0.00042 |
| CCCCc1ccc2[nH]c(NC(=O)OC)nc2c1 [Parbendazole] | 0.496 ± 0.038 |
| COc1cc(Cc2cnc(N)nc2N)cc(OC)c1OC [Trimethoprim] | 0.0896 ± 0.0014 |
| CN(C)CCOC(c1ccccc1)c1ccccc1.Cn1c(=O)c2[nH]c(Cl)nc2n(C)c1=O [Dimenhydrinate] | 0.53 ± 0.059 |
| CNCCC(Oc1ccccc1OC)c1ccccc1 (stereo not given) [Nisoxetine hydrochloride] | 0.566 ± 0.12 |
| COc1ccc(C(=O)c2ccccc2O)c(O)c1 [Dioxybenzone] | 0.355 ± 0.014 |
| CCN(CC)CCNC(=O)c1cc(Cl)c(N)cc1OC [Metoclopramide monohydrochloride] | 0.633 ± 0.05 |
| O=C1NCC2(CCN(CCc3ccccc3)CC2)O1 [Fenspiride hydrochloride] | 0.487 ± 0.054 |

| SMILES | growth |
| --- | --- |
| CC(=O)NS(=O)(=O)c1ccc(N)cc1 [Sulfacetamide sodic hydrate] | 0.486 ± 0.053 |
| CC(=O)[C@H]1CC[C@H]2[C@@H]3CCC4=CC(=O)CC[C@]4(C)[C@H]3CC[C@]12C [Progesterone] | 0.101 ± 0.0049 |
| COC(=O)Nc1nc2cc(C(=O)c3ccc(F)cc3)ccc2[nH]1 [Flubendazol] | 0.6 ± 0.078 |
| Cc1ncc([N+](=O)[O-])n1CC(O)CCl (stereo not given) [Ornidazole] | 0.43 ± 0.049 |
| CO[C@H]1C[C@H](O[C@H]2[C@H](C)[C@@H](O[C@@H]3O[C@H](C)C[C@H](N(C)C)[C@H]3OC(C)=O)[C@@H](C)C[C@@]3(CO3)C(=O)[C@H](C)[C@@H](OC(C)=O)[C@@H](C)[C@@H](C)OC(=O)[C@@H]2C)O[C@@H](C)[C@@H]1OC(C)=O [Troleandomycin] | 0.0617 ± 0.0015 |
| CCCCNc1ccc(C(=O)OCCOCCOCCOCCOCCOCCOCCOCCOCCOC)cc1 [Benzonatate] | 0.444 ± 0.033 |
| Cc1onc(-c2ccccc2Cl)c1C(=O)N[C@@H]1C(=O)N2[C@@H]1SC(C)(C)[C@@H]2C(=O)O [Cloxacillin sodium salt] | 0.514 ± 0.11 |
| COc1cc(C(=O)NC2CCCNC2)cc(OC)c1OC (stereo not given) [Troxipide] | 0.504 ± 0.1 |
| CCCCCNC(=N)N/N=C/c1c[nH]c2ccc(OC)cc12 [Tegaserod maleate] | 0.0476 ± 0.00066 |
| C=CCOC(Cn1ccnc1)c1ccc(Cl)cc1Cl (stereo not given) [Enilconazole] | 0.11 ± 0.01 |
| Cn1c(=O)c2c(ncn2CC2OCCO2)n(C)c1=O [Doxofylline] | 0.475 ± 0.076 |
| CC[C@H](C)C(=O)O[C@H]1C[C@@H](C)C=C2C=C[C@H](C)[C@H](CC[C@@H]3C[C@@H](O)CC(=O)O3)[C@H]21 [Lovastatin] | 0.473 ± 0.043 |
| CCC(=O)O[C@]1(C(=O)SCF)[C@H](C)C[C@H]2[C@@H]3C[C@H](F)C4=CC(=O)C=C[C@]4(C)[C@@]3(F)[C@@H](O)C[C@@]21C [Fluticasone propionate] | 0.576 ± 0.026 |
| O=C(O[C@@H]1C[C@@H]2C[C@H]3C[C@H](C1)N2CC3=O)c1c[nH]c2ccccc12 [Dolasetron mesilate] | 0.473 ± 0.027 |
| C=C1C[C@H]2[C@@H]3C=C(C)C4=CC(=O)CC[C@]4(C)[C@H]3CC[C@]2(C)[C@@]1(OC(C)=O)C(C)=O [Melengestrol acetate] | 0.205 ± 0.053 |
| CCN(CCCCOC(=O)c1ccc(OC)c(OC)c1)C(C)Cc1ccc(OC)cc1 (stereo not given) [Mebeverine hydrochloride] | 0.435 ± 0.016 |
| CC(=O)CC(c1ccc([N+](=O)[O-])cc1)c1c(O)c2ccccc2oc1=O (stereo not given) [Acenocoumarol] | 0.503 ± 0.0074 |
| Cn1cnc([N+](=O)[O-])c1Sc1ncnc2[nH]cnc12 [Azathioprine] | 0.27 ± 0.0092 |
| CCN(CC)CCOc1ccc(C(=C(Cl)c2ccccc2)c2ccccc2)cc1 [Clomiphene citrate (Z,E)] | 0.0537 ± 0.00085 |
| CN(C)CCCN1c2ccccc2Sc2ccc(C(F)(F)F)cc21 [Triflupromazine hydrochloride] | 0.049 ± 0.00076 |
